Screening results as filed in PubChem BioAssay.
12-LOX inh – ALOX12 (human) lipoxygenase inhibition | P18054 | AID 1671190 | Potency, µM (titrated, usually from 108 µM), most hits filed as inhibitors | purified 12hLO, xylenol orange hydroperoxide absorbance | 1.1% of 580,000 active
Target sequence (P18054 whole entry, looked up): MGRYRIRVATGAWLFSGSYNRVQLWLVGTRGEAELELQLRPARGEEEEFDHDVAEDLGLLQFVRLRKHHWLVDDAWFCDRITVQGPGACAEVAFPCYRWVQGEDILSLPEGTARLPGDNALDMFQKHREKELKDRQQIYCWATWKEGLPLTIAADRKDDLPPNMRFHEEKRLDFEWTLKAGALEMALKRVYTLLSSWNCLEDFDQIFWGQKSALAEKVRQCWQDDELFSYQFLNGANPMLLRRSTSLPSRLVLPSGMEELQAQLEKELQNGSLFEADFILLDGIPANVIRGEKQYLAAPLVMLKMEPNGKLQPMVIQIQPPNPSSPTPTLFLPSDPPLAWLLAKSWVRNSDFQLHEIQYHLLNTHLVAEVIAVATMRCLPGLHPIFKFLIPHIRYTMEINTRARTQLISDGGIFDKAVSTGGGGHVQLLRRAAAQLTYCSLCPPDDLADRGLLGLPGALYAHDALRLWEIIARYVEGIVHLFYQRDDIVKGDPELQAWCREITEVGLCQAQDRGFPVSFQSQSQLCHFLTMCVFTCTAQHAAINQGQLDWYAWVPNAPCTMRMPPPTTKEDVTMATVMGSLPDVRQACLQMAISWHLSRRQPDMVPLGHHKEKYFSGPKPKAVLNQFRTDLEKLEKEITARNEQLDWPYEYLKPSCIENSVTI
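Purified human 12hLO at 150 nM in 25 mM Hepes, 0.01% Triton X-100, pH 7.0, preincubated 15 min at room temperature with compound. Reaction started with 40 uM arachidonic acid, 30 min at room temperature. Hydroperoxide measured by Fe-xylenol orange, 573/405 nm absorbance ratio.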
G9a inh – G9a (human) methyltransferase inhibition. Q96KQ7. G9a H3K9 monomethylation, AlphaScreen, 2 h. 8.8% of 350,000 active. Potency, µM (series often up to 102 µM), actives largely listed as inhibitors; also: nearly all actives have a fitted effect of over 75% in size
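AlphaScreen read-out: biotin-H3K9 peptide (500 nM) methylation by 20 nM enzyme with 20 uM SAM, 2 h at room temperature after 15 min compound preincubation; anti-monomethyl H3K9 antibody plus donor/acceptor beads, 10 min dark.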
JMJD2A Tudor inh – JMJD2A Tudor domain (human) inhibition. AID 504339. AlphaScreen JMJD2A-Tudor / H3K4me3 peptide binding. 4.4% of 390,000 active. Potency, µM (series often up to 114 µM), most hits filed as inhibitors; also: nearly all actives have a fitted effect of over 50% in size
BAZ2B inh – inhibitors of human BAZ2B bromodomain; Q9UIF8; AlphaScreen BAZ2B-H3K14Ac peptide displacement; Potency, µM (doses to about 114 µM), most hits filed as inhibitors; 4.4% of 360,000 active; also: nearly all actives have a fitted effect of over 60% in size
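Compounds, titrated to a top concentration of 110 uM, were incubated 30 min at room temperature with preformed BAZ2B/acetyl-K14 H3 peptide complex (50 nM each). Proximity signal was measured by AlphaScreen after 20 min with beads.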
Sfp PPTase inh – inhibitors of Bacillus subtilis Sfp phosphopantetheinyl transferase | Q9F4F7 | 3.5% of 310,000 active | Potency, µM, usual class: inhibitors | Biochemical Sfp PPTase activity, qHTS | AID 1490;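 also: the enzyme is Sfp with the accession as filed and its product quenches rhodamine fluorescence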
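Step 1, compound plus 15 nM Sfp-PPTase, 15 min, room temperature. Step 2, add rhodamine-CoA (5 uM) and BHQ-2-YbbR (12.5 uM). Step 3, read 525/598 nm fluorescence at 0 and 30 min.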
HP1b binding inh – HP1-beta chromodomain-methylated histone interaction inhibition | P83916 | AlphaScreen HP1-beta / biotin-H3K9me3 peptide binding | Potency, µM (series often up to 114 µM), hits mostly inhibitors | 0.56% of 390,000 active | AID 540317; also: nearly all actives have a fitted effect of over 70% in size
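AlphaScreen: HP1-beta (50 nM) preformed 30 min with biotin-H3(1-18)K9me3 peptide (50 nM) in PBS pH 7.4, 0.01% Tween-20. Compound added for 30 min at RT, then streptavidin donor/nickel chelate acceptor beads (10 ug/mL) for 30 min.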
Large screens that a line does not name were inactive. Shown are actives, neighbours in structure and some others; about 8.7% of the full set was active somewhere. Calls follow the shape of the dose curve; as a rule, active = well fitted curve in the direction sought with a large enough effect; inconclusive = small, poorly fitted or top-dose-only effect, or another doubt; inactive = no such curve, though single readings can be large; an effect the other way counts as inactive or inconclusive.

Cc1ccc(C(C)C)cc1OCCOCCN1CCCC1	12-LOX inh inconclusive, G9a inh 13µM, JMJD2A Tudor inh 7.1µM, BAZ2B inh inconclusive, HP1b binding inh inconclusive
Cc1ccc(Cl)c(OCc2n[nH]c(=S)n2CC2CCCO2)c1 (centres undefined)	none (no result: G9a inh, JMJD2A Tudor inh, BAZ2B inh, Sfp PPTase inh, HP1b binding inh)
O=C(CC1CCCCC1)c1c(O)c2ccccc2oc1=O	none
c1ccc2sc(-c3ccncc3)nc2c1	none
Cc1ccc(CCNC(=O)C23CN(Cc4ccccc4)CC2C(c2cccc([N+](=O)[O-])c2)=NO3)cc1 (centres undefined)	G9a inh inconclusive
COC(=O)c1ccc(C)c(NC(=O)CCc2ccc(OC)c(OC)c2)c1	G9a inh 50µM
COc1ccccc1OCc1cc(C(=O)NCC2COCCO2)n[nH]1 (centres undefined)	none (no result: G9a inh, JMJD2A Tudor inh, BAZ2B inh, Sfp PPTase inh, HP1b binding inh)
CC(C)(C)n1[nH]c2c3c(ccc2c1=O)C(=O)c1ccccc1C3=O	G9a inh inconclusive
Cc1cc(N=CC2=C(O)CC(C)(C)CC2=O)no1	JMJD2A Tudor inh 79µM (no result: BAZ2B inh)
Cc1cc(C)c(C)c(OCCCOc2cccc3cccnc23)c1	Sfp PPTase inh 71µM
S=C(NCCc1ccccc1)NCCc1ccccc1	12-LOX inh 50µM
S=C(NCCc1ccccc1)NCc1cccc(Cl)c1	G9a inh 8.9µM, BAZ2B inh inconclusive (no result: 12-LOX inh)
COC(=O)c1ccc(COc2cccc(C=O)c2)o1	none (no result: G9a inh, JMJD2A Tudor inh, BAZ2B inh, Sfp PPTase inh, HP1b binding inh)
O=C(CCc1ccco1)CCc1ccco1	12-LOX inh inconclusive, JMJD2A Tudor inh 56µM, HP1b binding inh inconclusive (no result: G9a inh, BAZ2B inh, Sfp PPTase inh)
Cc1cc(-c2csc(N)n2)c(C)n1C	12-LOX inh inconclusive, G9a inh 10µM, JMJD2A Tudor inh inconclusive, BAZ2B inh 50µM, Sfp PPTase inh 20µM
COc1ccc(CCNC(=S)NCc2ccc(Cl)c(Cl)c2)cc1OC	12-LOX inh 45µM, BAZ2B inh inconclusive
C=CCc1ccc(OCCOCCOc2cccc3ccc(C)nc23)c(OC)c1	12-LOX inh inconclusive, G9a inh 3.5µM, JMJD2A Tudor inh 1.1µM, BAZ2B inh 28µM, Sfp PPTase inh inconclusive, HP1b binding inh 16µM
O=C(O)c1ccc(-c2ccc(/C=C3\NC(=O)N(Cc4ccc(Cl)cc4)C3=O)o2)cc1Cl	12-LOX inh inconclusive, G9a inh 20µM, JMJD2A Tudor inh 32µM, BAZ2B inh 22µM, Sfp PPTase inh 20µM, HP1b binding inh 32µM
Cc1c(C(=O)N(C)c2ccccc2)sc2nc3n(c(=O)c12)CCCC3	none (no result: G9a inh, JMJD2A Tudor inh, BAZ2B inh, Sfp PPTase inh, HP1b binding inh)
COC1=C(c2ccccc2)C(=O)c2ccccc2C1=O	G9a inh 20µM, JMJD2A Tudor inh inconclusive, BAZ2B inh 45µM, HP1b binding inh inconclusive
CCOC(=O)CN1C(=O)S/C(=C/c2ccco2)C1=O	G9a inh inconclusive, BAZ2B inh inconclusive
CCOC(=O)c1c(C)[nH]c(C)c1S(=O)(=O)NCC(=O)NCc1ccccc1C	none (no result: Sfp PPTase inh)
CC(=O)OCC(=O)Nc1ccc(SC(F)F)cc1	G9a inh inconclusive
Cc1ccc(CN2CCN(C(=O)c3ccc4c(c3)C(O)CCCCCN4C)CC2)cc1 (centres undefined)	none (no result: G9a inh, JMJD2A Tudor inh, BAZ2B inh, Sfp PPTase inh, HP1b binding inh)
COc1ccc(C2NC(C(=O)O)Cc3c2[nH]c2ccccc32)cc1OC (centres undefined)	12-LOX inh inconclusive, G9a inh inconclusive, JMJD2A Tudor inh 3.16µM, HP1b binding inh inconclusive
CC1(C(=O)CSc2n[nH]c(-c3ccccc3Cl)n2)CCC(=O)O1 (centres undefined)	G9a inh 10µM, BAZ2B inh inconclusive, Sfp PPTase inh 50µM (no result: 12-LOX inh, JMJD2A Tudor inh, HP1b binding inh)
O=C1CC(SCCc2nc3ccccc3[nH]2)C(=O)N1c1ccc(F)cc1 (centres undefined)	G9a inh 45µM
Cc1nnc(SCc2ccccc2)n(N)c1=O	none
CC(C)[C@H]1c2ccc(F)cc2CC[C@@]1(CCN(C)CCCc1nc2ccccc2[nH]1)OC(=O)C1CC1	12-LOX inh inconclusive, G9a inh 12.6µM, Sfp PPTase inh 44.7µM (no result: JMJD2A Tudor inh, BAZ2B inh, HP1b binding inh)
COc1ccc(C2/C=C\CN(CC(C)C)CC(=O)N2Cc2cccc(F)c2)cc1 (centres undefined)	12-LOX inh inconclusive, G9a inh 31.6µM, Sfp PPTase inh inconclusive (no result: BAZ2B inh)
CCOC(=O)N1CCN(C(=O)c2cn(C)c(=O)c3c2c2ccccc2n3C)CC1	none
Cc1n[nH]c(C)c1S(=O)(=O)Nc1ncn(Cc2ccc(Cl)c(Cl)c2)n1	none (no result: G9a inh, JMJD2A Tudor inh, BAZ2B inh, Sfp PPTase inh, HP1b binding inh)
O=C(CCCc1c[nH]c2ccccc12)Nc1cccc2cnccc12	none (no result: G9a inh, JMJD2A Tudor inh, BAZ2B inh, Sfp PPTase inh, HP1b binding inh)
Cc1cccc(-n2c(SCC(N)=O)nnc2-c2ccccn2)c1C	JMJD2A Tudor inh 79µM, BAZ2B inh 18µM
